# Where “and” joins values, the source holds several entries; their conditions need not be identical. Equal values may be shown once. Where a name gives a salt, the structure may show the parent alone. The whole screen tested about 5,800 compounds, of which about 620 (11%) showed activity. Shown is part of a subset that was picked to be rich in actives. A number with no mark means an inactive call.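 The calls were made as follows: active = score above a cut-off or among the top three wells of a plate; in these data no inactive exceeds 0.85.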
# Tested on: primary human hepatic stellate cells (donor 1)
# Experiment: scaled lipid accumulation score (0 = DMSO-like, 1 = nortriptyline-like); higher = stronger HSC inactivation (lipid re-accumulation), active = hit call of the paper
# Details: 48 h
# [1] = library stock concentration: 10 mM
# [2] = library stock concentration: 80 uM
# [3] = library stock concentration: 400 uM
# [4] = library stock concentration: 2 mM
# [5] = library stock concentration: 1 mM
# [6] = library stock concentration: 3.33 mM
smiles,measurement,setting,value
N=C(N)S/C=C\C(=O)O [ZAPA sulphate],scaled lipid accumulation score,[1],0.011
CC(O)C(=O)O.N (stereo not given),scaled lipid accumulation score,[1],≤ 0
CC(C)S(=O)(=O)Nc1ccc(F)c(C(=O)c2c[nH]c3ncc(-c4cccnc4)cc23)c1F,scaled lipid accumulation score,[2],≤ 0
same,scaled lipid accumulation score,[3],≤ 0
same,scaled lipid accumulation score,[4],≤ 0
same,scaled lipid accumulation score,[1],0.059
CC(C)(CCCCCCCCCCC(C)(C)CC(=O)O)CC(=O)O,scaled lipid accumulation score,[5],0.013
CCCCC/C=C\C/C=C\C/C=C\C/C=C\CCCC(=O)OCC [Arachidonic Acid ethyl ester],scaled lipid accumulation score,[5],≤ 0
CC(C)=CCC/C(C)=C/CC/C(C)=C/CSc1ccccc1C(N)=O [Farnesyl Thiosalicylic Acid Amide],scaled lipid accumulation score,[5],≤ 0
CCCCCCCCCCCCCCCC(=O)OC[C@H](COP(=O)([O-])OCC[N+](C)(C)C)OC(=O)CCCCCCCC(=O)/C=C/C(=O)O,scaled lipid accumulation score,[5],0.026
"Nc1nc2c(nc(Br)n2[C@@H]2O[C@@H]3COP(=O)(O)O[C@H]3[C@H]2O)c(=O)[nH]1 [8-Bromo-cGMP, sodium salt]",scaled lipid accumulation score,[1],0.026
CCCCC/C=C\C[C@@H](O)/C=C/C=C/C=C\[C@@H](O)CCCC(=O)O [Leukotriene B4],scaled lipid accumulation score,library stock concentration: 100 uM,≤ -0.021
NC(CCCP(=O)(O)O)C(=O)O (stereo not given),scaled lipid accumulation score,[1],0.024
NC(CCCP(=O)(O)O)C(=O)O (stereo not drawn) [D(-)-2-Amino-5-phosphonopentanoic acid],scaled lipid accumulation score,[1],0.148
CCCCCCCCc1ccc(CCC(N)(CO)CO)cc1 [Fingolimod (FTY720) HCl],scaled lipid accumulation score,[1],0.376
CCCCCCCCc1ccc(CCC(N)(CO)CO)cc1.Cl [Fingolimod (FTY720) HCl],scaled lipid accumulation score,[6],1.17 (active)
CCCCCCCCc1ccc(-c2ccc(C(=O)O)cc2)cc1,scaled lipid accumulation score,[1],≤ 0 and 0.032
CCCCCCCCc1ccc(CCC(N)(CO)CO)cc1,scaled lipid accumulation score,[5],0.527
CC1(C)CCC(C)(C)c2cc(C3(c4ccc(C(=O)O)cc4)OCCO3)ccc21,scaled lipid accumulation score,[1],≤ -0.001
COCCCCCCCCCCCC(=O)O [12-Methoxydodecanoic acid],scaled lipid accumulation score,[5],≤ -0.021
COCCCC/C(=N\OCCN)c1ccc(C(F)(F)F)cc1 [Fluvoxamine],scaled lipid accumulation score,[1],0.69
COCCCC/C(=N\OCCN)c1ccc(C(F)(F)F)cc1.O=C(O)/C=C\C(=O)O [Fluvoxamine maleate],scaled lipid accumulation score,[1],1.13 (active)
COCCCC/C(=N\OCCN)c1ccc(C(F)(F)F)cc1 [Fluvoxamine maleate],scaled lipid accumulation score,,0.592
same,scaled lipid accumulation score,[6],0.347
same,scaled lipid accumulation score,[1],0.81 and 0.545
CCCCC[C@H](O)/C=C/[C@@H]1[C@@H](C/C=C\CCCC(=O)O)[C@H](O)C[C@H]1O [Prostaglandin F2.beta.],scaled lipid accumulation score,[5],≤ 0
CCCCC[C@H](O)/C=C/[C@@H]1[C@@H](C/C=C\CCCC(=O)O)[C@H](O)C[C@H]1O [Prostaglandin F2.beta. (tromethamine salt)],scaled lipid accumulation score,[5],≤ 0
"CCCCC[C@H](O)/C=C/[C@@H]1[C@@H](C/C=C\CCCC(=O)O)[C@H](O)C[C@H]1O [9b,11a-Prostaglandin F2]",scaled lipid accumulation score,[5],≤ -0.021
CSc1ccc2c(c1)C(N1CCN(C)CC1)Cc1ccccc1S2 (stereo not given) [Methiothepin maleate],scaled lipid accumulation score,,0.829
CSc1ccc2c(c1)C(N1CCN(C)CC1)Cc1ccccc1S2.O=C(O)/C=C\C(=O)O (stereo not given) [Methiothepin maleate],scaled lipid accumulation score,[1],1.41 (active)
CSc1ccc2c(c1)C(N1CCN(C)CC1)Cc1ccccc1S2 (stereo not given) [Methiothepin mesylate],scaled lipid accumulation score,[1],0.774
CCCCCC(O)C=CC1C(O)CC(=O)C1CC=CCCCC(=O)O (stereo not given) [8-iso Prostaglandin E2],scaled lipid accumulation score,[5],≤ 0
CO[C@H]1C[C@H](O[C@H]2[C@H](C)O[C@@H](O[C@@H]3/C(C)=C/C[C@@H]4C[C@@H](C[C@]5(C=C[C@H](C)[C@@H](C6CCCCC6)O5)O4)OC(=O)[C@@H]4C=C(C)[C@@H](O)[C@H]5OC/C(=C\C=C\[C@@H]3C)[C@]54O)C[C@@H]2OC)O[C@@H](C)[C@@H]1O,scaled lipid accumulation score,[1],0.081
"CCCCC[C@H](O)CC[C@H]1[C@H](O)CC(=O)[C@@H]1CCCCCCC(=O)O [13,14-Dihydro-PGE1]",scaled lipid accumulation score,[5],≤ -0.021
Cc1cn(-c2cc(NC(=O)c3ccc(C)c(Nc4nccc(-c5cccnc5)n4)c3)cc(C(F)(F)F)c2)cn1 [Nilotinib (AMN-107)],scaled lipid accumulation score,[6],0.438
same,scaled lipid accumulation score,[1],0.668
"Cc1cn(-c2cc(NC(=O)c3ccc(C)c(Nc4nccc(-c5cccnc5)n4)c3)cc(C(F)(F)F)c2)cn1 [Nilotinib (AMN107, Tasigna) (2 mM)]",scaled lipid accumulation score,[4],≤ -0.005
"Cc1cn(-c2cc(NC(=O)c3ccc(C)c(Nc4nccc(-c5cccnc5)n4)c3)cc(C(F)(F)F)c2)cn1 [Nilotinib (AMN107, Tasigna) (10 mM)]",scaled lipid accumulation score,[1],0.552
CNc1nccc(-c2cccnc2Oc2cc(C(=O)Nc3cccc(C(F)(F)F)c3)ccc2C)n1 [listing 1 of 2 here],scaled lipid accumulation score,[3],≤ -0.005
same,scaled lipid accumulation score,[4],≤ -0.005
"Cc1cn(-c2cc(NC(=O)c3ccc(C)c(Nc4nccc(-c5cccnc5)n4)c3)cc(C(F)(F)F)c2)cn1 [Nilotinib (AMN107, Tasigna) (0.4 mM)]",scaled lipid accumulation score,[3],0.053
Cc1cn(-c2cc(NC(=O)c3ccc(C)c(Nc4nccc(-c5cccnc5)n4)c3)cc(C(F)(F)F)c2)cn1,scaled lipid accumulation score,[2],≤ -0.009
same,scaled lipid accumulation score,[3],0.035
same,scaled lipid accumulation score,[4],≤ -0.009
same,scaled lipid accumulation score,[1],≤ -0.008
CNc1nccc(-c2cccnc2Oc2cc(C(=O)Nc3cccc(C(F)(F)F)c3)ccc2C)n1 [listing 2 of 2 here],scaled lipid accumulation score,[1],1.13 (active)
O=C(O)CCCCC1CCSS1 (racemic) [DL-.alpha.-Lipoic Acid],scaled lipid accumulation score,[5],≤ 0
C[C@H]1C[C@H]2[C@@H]3CCC4=CC(=O)C=C[C@]4(C)[C@@]3(F)[C@@H](O)C[C@]2(C)[C@@]1(O)C(=O)COP(=O)(O)O,scaled lipid accumulation score,[1],≤ 0
CCOc1cc(N2CCC(O)CC2)ccc1Nc1ncc2c(n1)N(C)c1ccccc1C(=O)N2C,scaled lipid accumulation score,[2],≤ -0.009
same,scaled lipid accumulation score,[3],0.026
same,scaled lipid accumulation score,[4],≤ -0.009
same,scaled lipid accumulation score,[6],≤ -0.009
same,scaled lipid accumulation score,[1],0.473 and 0.012
CC[C@@H]1C(=O)N(C)c2cnc(Nc3ccc(C(=O)N[C@H]4CC[C@H](N5CCN(CC6CC6)CC5)CC4)cc3OC)nc2N1C(C)C [Volasertib] [listing 1 of 2 here],scaled lipid accumulation score,[2],0.154
same,scaled lipid accumulation score,[3],0.358
same,scaled lipid accumulation score,[4],0.451
COc1cc(C(=O)NC2CCN(C)CC2)ccc1Nc1ncc2c(n1)N(C1CCCC1)CC(F)(F)C(=O)N2C,scaled lipid accumulation score,[6],0.271
same,scaled lipid accumulation score,[1],0.722
CC[C@@H]1C(=O)N(C)c2cnc(Nc3ccc(C(=O)N[C@H]4CC[C@H](N5CCN(CC6CC6)CC5)CC4)cc3OC)nc2N1C(C)C [Volasertib (BI 6727)],scaled lipid accumulation score,[6],0.97 (active)
same,scaled lipid accumulation score,[1],0.916 (active)
CC[C@@H]1C(=O)N(C)c2cnc(Nc3ccc(C(=O)NC4CCN(C)CC4)cc3OC)nc2N1C1CCCC1 [listing 1 of 2 here],scaled lipid accumulation score,[2],0.007
same,scaled lipid accumulation score,[3],0.527
same,scaled lipid accumulation score,[4],0.722 and 0.628
same,scaled lipid accumulation score,[6],0.569
same,scaled lipid accumulation score,[1],0.749 and 0.538 and 0.259
COc1cc(C(=O)NC2CCN(C)CC2)ccc1Nc1ncc2c(n1)N(C1CCCC1)C(C)CC(=O)N2C (stereo not given),scaled lipid accumulation score,[2],≤ 0
same,scaled lipid accumulation score,[3],≤ 0
same,scaled lipid accumulation score,[4],0.177
same,scaled lipid accumulation score,[1],0.428
CC[C@@H]1C(=O)N(C)c2cnc(Nc3ccc(C(=O)NC4CCN(C)CC4)cc3OC)nc2N1C1CCCC1 [listing 2 of 2 here],scaled lipid accumulation score,[3],1.02 (active)
CC(C)CCN1c2nc(Nc3cc(F)c(O)c(F)c3)ncc2N(C)C(=O)C1C (stereo not given),scaled lipid accumulation score,[2],≤ -0.001
same,scaled lipid accumulation score,[3],≤ -0.001 and ≤ -0.005
same,scaled lipid accumulation score,[4],≤ -0.001 and 0.123
same,scaled lipid accumulation score,[6],≤ 0
same,scaled lipid accumulation score,[1],≤ 0 and ≤ -0.001 and 0.36
CC[C@@H]1C(=O)N(C)c2cnc(Nc3ccc(C(=O)N[C@H]4CC[C@H](N5CCN(CC6CC6)CC5)CC4)cc3OC)nc2N1C(C)C [Volasertib] [listing 2 of 2 here],scaled lipid accumulation score,[1],1.17 (active)
COc1cc(C(=O)NC2CCN(C)CC2)ccc1Nc1ncc2c(n1)N(C1CCCC1)CCC(=O)N2C(C)C [listing 1 of 2 here],scaled lipid accumulation score,[1],0.868 (active)
COc1cc(C(=O)NC2CCN(C)CC2)ccc1Nc1ncc2c(n1)N(C1CCCC1)CCC(=O)N2C(C)C [listing 2 of 2 here],scaled lipid accumulation score,[2],≤ 0
same,scaled lipid accumulation score,[3],≤ 0
same,scaled lipid accumulation score,[4],0.132
